Screens: PubChem, The Scripps Research Institute Molecular Screening Center
ssDAF-12 act: S. stercoralis DAF-12 activation, primary screen | activation, % at 6.8 µM | 370,000 compounds, 1% hits | HEK293 ssDAF-12/GRIP1 lit1-tk-luc reporter, luminescence; % of 3 µM dafachronic acid response;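 active = activation above the mean over all tested compounds plus 3 SD, cut at about 0.9% in these data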
DAX1 inh-1: inhibitors of DAX1 repression of SF-1 activated StAR promoter; HEK293T StAR-luciferase reporter, SF-1/DAX-1 repression relief; inhibition, % at 6.8 µM; 370,000 compounds, 1.1% hits; AID 652010;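 active = inhibition above the mean over all tested compounds plus 3 SD, cut at about 3.6% in these data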;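 also: higher inhibition means more luminescence from relief of DAX-1 repression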
hcDAF12 agonist: activates DAF-12 receptor from parasite H. contortus. HEK293 hcDAF-12 lit1-tk-luc reporter, luminescence; 0% DMSO, 100% Δ7-dafachronic acid. activation, % at 6.8 µM. 370,000 compounds, 1.4% hits. AID 652067;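 active = activation above the mean of all tested compounds plus 3 SD, cut at about 5.5% in these data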
DAX1 inh-2: inhibits human nuclear receptor DAX1. HEK293 Gal4-DAX1 luciferase reporter, luminescence. inhibition, % at 6.75 µM. P51843. 340,000 compounds, 0.99% hits;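 active = inhibition above the mean over all tested compounds plus 3 SD, cut at about 4.2% in these data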;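 also: inhibition shows as a rise in luminescence from relieved DAX1 repression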
Target sequence (P51843 207-470 limits assumed): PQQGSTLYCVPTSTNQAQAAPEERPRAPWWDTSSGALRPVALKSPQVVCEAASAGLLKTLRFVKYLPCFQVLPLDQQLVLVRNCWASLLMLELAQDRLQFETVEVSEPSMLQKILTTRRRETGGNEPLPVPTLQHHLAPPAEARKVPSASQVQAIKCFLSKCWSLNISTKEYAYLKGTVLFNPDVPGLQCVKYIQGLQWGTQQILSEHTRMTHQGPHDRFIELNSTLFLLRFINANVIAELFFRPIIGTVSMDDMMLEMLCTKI
hgDAF12 agonist: hgDAF-12 agonism, primary luciferase screen; HEK293 GAL4-hgDAF12 UAS-luciferase reporter, agonist luminescence; normalized to butyrate control; activation, % at 6.8 µM; 370,000 compounds, 1.8% hits; AID 687014;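 active = activation above a cutoff set at the mean of all screened compounds plus 3 SD, cut at about 10% in these data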
FXN GAA850 act: frataxin GAA850 promoter activation. 360,000 compounds, 0.56% hits. activation, % at 6 µM. HEK293 lucGAA850 FXN promoter luciferase reporter, 24 h; percent of 10 µM SAHA response;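 active = activation above the average of all compounds screened plus 3 SD, cutoff fixed separately per campaign, cut at about 7.5% in these data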
DAX1 inh confirm: NR0B1 (human) inhibition, confirmation; shares compounds with DAX1 inh-1; HEK293T StAR-promoter luciferase reporter, SF-1/DAX-1 repression; inhibition, % at 6.8 µM; 2,400 compounds, 87% hits; AID 652134;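 active = inhibition above the average of every tested compound plus 3 SD, cut at about 3.8% in these data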;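 also: active compounds raise luminescence by relieving repression of the StAR reporter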
SF1 mutant ctr: counter-screen for DAX1 inhibitors: nonselective inhibitors with SF-1 AF2 mutant. AID 652136. 2,400 compounds, 78% hits. shares compounds with DAX1 inh-1. HEK293 StAR-luciferase, luminescence. inhibition, % at 6.8 µM;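 active = inhibition above the mean of all tested compounds plus 3 SD, cut at about 3% in these data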
LXRb hcDAF ctr: LXR-beta agonism as hcDAF-12 counter-screen. shares compounds with hcDAF12 agonist. HEK293 Gal4-LXR tk-luc reporter, luminescence, 24 h; normalized: DMSO 0%, positive control 100%. activation, % at 6.8 µM. 3,400 tested, under 10 active;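 active = mean percent activation of the reporter above a cutoff set as the average over tested compounds plus their standard deviation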
Target sequence (P55055 whole entry, looked up, the tested form may be a part): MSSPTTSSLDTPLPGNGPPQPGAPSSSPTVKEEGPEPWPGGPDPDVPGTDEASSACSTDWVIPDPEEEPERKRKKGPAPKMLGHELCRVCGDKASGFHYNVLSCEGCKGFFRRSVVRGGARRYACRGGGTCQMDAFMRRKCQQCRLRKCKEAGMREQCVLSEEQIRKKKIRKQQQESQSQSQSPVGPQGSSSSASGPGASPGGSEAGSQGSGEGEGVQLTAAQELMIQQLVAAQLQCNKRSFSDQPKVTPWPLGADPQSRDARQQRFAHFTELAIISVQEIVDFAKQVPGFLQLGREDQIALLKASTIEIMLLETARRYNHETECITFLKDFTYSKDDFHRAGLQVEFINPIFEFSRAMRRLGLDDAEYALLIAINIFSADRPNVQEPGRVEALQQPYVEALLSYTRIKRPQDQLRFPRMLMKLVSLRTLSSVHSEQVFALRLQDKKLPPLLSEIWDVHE
hcDAF12 conf: confirmation of H. contortus DAF-12 agonists; shares compounds with hcDAF12 agonist; HEK293 hcDAF-12 lit1-tk-luc reporter, luminescence; % of Δ7-dafachronic acid response; activation, % at 6.8 µM; 3,400 compounds, 61% hits; AID 743032;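 active = mean activation across triplicate tests above the threshold derived from the earlier primary screen, cut at about 5.5% in these data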
hgDAF12 ag: confirmation of H. glycines DAF-12 agonists | shares compounds with hgDAF12 agonist | HEK293 GAL4-hgDAF12 luciferase reporter, agonist mode; percent of butyrate response | activation, % at 6.8 µM | 3,300 compounds, 80% hits;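 active = mean activation over triplicate wells above the hit cutoff derived from the earlier primary screen, cut at about 11% in these data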
LXR ag 2: activates human LXR-beta, counter-screen for DAF-12 agonists; shares compounds with hgDAF12 agonist; HEK293 Gal4-LXR luciferase reporter, 24 h; activation, % at 6.8 µM; 3,300 tested, under 10 active; AID 743051;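 active = mean activation of the triplicate above a set limit carried over from the primary screen, none filed active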
Numbers stand for hits. A selection: hits, their analogues and other compounds. The true share with any hit is near 4.5%.

`c1ccc(-c2csc(CN3CCCCC3)n2)cc1` gave ssDAF-12 act 0.9, DAX1 inh-1 5.3, hcDAF12 agonist 7.1, DAX1 inh-2 inactive, hgDAF12 agonist 19.4, FXN GAA850 act inactive, DAX1 inh confirm 8.2, SF1 mutant ctr 4.8, LXRb hcDAF ctr inactive, hcDAF12 conf 9.2, hgDAF12 ag 18.4 and LXR ag 2 inactive.
CCc1ccc(NC(=O)c2noc3c2CCCCC3)cc1 was read as ssDAF-12 act 1.2, DAX1 inh-1 5.7, hcDAF12 agonist inactive, DAX1 inh-2 4.8, hgDAF12 agonist 15, FXN GAA850 act inactive, DAX1 inh confirm 16, SF1 mutant ctr 9.0, hgDAF12 ag 20 and LXR ag 2 inactive.
For CCc1sc(C(=O)N2CCc3ccccc32)cc1C the results were ssDAF-12 act 3.5, DAX1 inh-1 6.3, hcDAF12 agonist 10, DAX1 inh-2 inactive, hgDAF12 agonist 33, FXN GAA850 act inactive, DAX1 inh confirm 11, SF1 mutant ctr 6.6, LXRb hcDAF ctr inactive, hcDAF12 conf 7.2, hgDAF12 ag 21 and LXR ag 2 inactive.
For COc1ccc(-c2nnc(SCc3c(F)cccc3F)n2N)cc1 the results were ssDAF-12 act inactive, DAX1 inh-1 7.5, hcDAF12 agonist inactive, hgDAF12 agonist 13.5, DAX1 inh confirm 14.2, SF1 mutant ctr 6.2, hgDAF12 ag 15.1 and LXR ag 2 inactive.
`COc1ccc(C=NNc2nc3ccccc3s2)cc1` gave ssDAF-12 act 0.9, DAX1 inh-1 11, hcDAF12 agonist 14, DAX1 inh-2 inactive, hgDAF12 agonist 17, FXN GAA850 act inactive, DAX1 inh confirm 22, SF1 mutant ctr 12, LXRb hcDAF ctr inactive, hcDAF12 conf 13, hgDAF12 ag 16 and LXR ag 2 inactive.
Screening O=C(Nc1ccc(N2CCCCC2)cc1)c1ccc(F)cc1 returned ssDAF-12 act inactive, DAX1 inh-1 4.6, hcDAF12 agonist 8.3, DAX1 inh-2 inactive, hgDAF12 agonist 13.3, FXN GAA850 act inactive, DAX1 inh confirm 12.3, SF1 mutant ctr 6.0, LXRb hcDAF ctr inactive, hcDAF12 conf inactive, hgDAF12 ag 19.7 and LXR ag 2 inactive.
`Cc1ccc2oc(=O)c3cnn(CC(=O)N4CCN(c5cccc(C(F)(F)F)c5)CC4)c3c2c1` gave ssDAF-12 act inactive, DAX1 inh-1 inactive, hcDAF12 agonist inactive and hgDAF12 agonist inactive.
Cc1ccc(NC(=O)c2ccc3c(c2)OCCO3)cc1 was read as ssDAF-12 act inactive, DAX1 inh-1 inactive, hcDAF12 agonist inactive, DAX1 inh-2 inactive, hgDAF12 agonist inactive and FXN GAA850 act inactive.
Screening Cc1cc(C)c(NC(=O)C2CCCN2CCO)c(C)c1 (configuration not stated) returned ssDAF-12 act inactive, DAX1 inh-1 inactive, hcDAF12 agonist inactive, DAX1 inh-2 inactive, hgDAF12 agonist inactive and FXN GAA850 act inactive.
Screening CC1CCN(c2nc3ccc(C(=O)NCCCN4CCCCC4C)cc3s2)CC1 (configuration not stated) returned ssDAF-12 act 1.6, DAX1 inh-1 7.2, hcDAF12 agonist inactive, DAX1 inh-2 inactive, hgDAF12 agonist 15, FXN GAA850 act inactive, DAX1 inh confirm 12, SF1 mutant ctr 7.1, hgDAF12 ag 15 and LXR ag 2 inactive.
For COc1ccc(CNS(=O)(=O)/C=C/c2ccccc2CNC(=O)OC(C)(C)C)cc1 the results were ssDAF-12 act inactive, DAX1 inh-1 inactive, hcDAF12 agonist inactive and hgDAF12 agonist inactive.
`CCN(Cc1cn(Cc2ccc(C)cc2)nn1)S(=O)(=O)c1ccccc1Br` gave ssDAF-12 act inactive, DAX1 inh-1 inactive, hcDAF12 agonist inactive and hgDAF12 agonist inactive.
`O=C1Nc2ccccc2N(C(=O)c2c(F)cccc2F)C1c1nc2ccccc2[nH]1` (configuration not stated) gave ssDAF-12 act inactive, DAX1 inh-1 13.8, hcDAF12 agonist inactive, hgDAF12 agonist 23.3, DAX1 inh confirm 4.2, SF1 mutant ctr 3.1, hgDAF12 ag 10.6 and LXR ag 2 inactive.
Screening OC(c1ccc(F)cc1)c1nc(-c2cnc3ccccc3c2)cs1 (configuration not stated) returned ssDAF-12 act inactive, DAX1 inh-1 5.1, hcDAF12 agonist 6.6, hgDAF12 agonist 16, FXN GAA850 act inactive, DAX1 inh confirm 11, SF1 mutant ctr 8.1, LXRb hcDAF ctr inactive, hcDAF12 conf 7.9, hgDAF12 ag 19 and LXR ag 2 inactive.
For Nc1ccc2ccc(NS(=O)(=O)N3CCCCC3)cc2c1 the results were ssDAF-12 act inactive, DAX1 inh-1 inactive, hcDAF12 agonist inactive and hgDAF12 agonist inactive.
`CCc1c(-c2cccc(Cl)c2)ncn1CCc1ccccc1OC` gave ssDAF-12 act inactive, DAX1 inh-1 inactive, hcDAF12 agonist inactive and hgDAF12 agonist inactive.
Cc1ccc(C(=O)OCC(=O)Nc2ccccc2)cc1NC(=O)c1ccco1 was read as ssDAF-12 act inactive, DAX1 inh-1 inactive, hcDAF12 agonist inactive, DAX1 inh-2 inactive, hgDAF12 agonist inactive and FXN GAA850 act inactive.
Screening O=C(c1ccc(F)cc1)c1ccc(N2CCCCC2)cc1 returned ssDAF-12 act inactive, DAX1 inh-1 inactive, hcDAF12 agonist inactive, DAX1 inh-2 inactive, hgDAF12 agonist inactive and FXN GAA850 act inactive.
Screening CCOC(=O)C1=CCC(c2cc3ccccc3[nH]2)NC1 (configuration not stated) returned ssDAF-12 act 1.1, DAX1 inh-1 5.7, hcDAF12 agonist 8.0, hgDAF12 agonist 15, DAX1 inh confirm 8.9, SF1 mutant ctr 5.0, LXRb hcDAF ctr inactive, hcDAF12 conf 6.4, hgDAF12 ag 19 and LXR ag 2 inactive.
